From PubChem BioAssay
MRP-1 activ: H69AR viability gain despite doxorubicin, primary screen, MRP-1 activator project, H69AR cells, CellTiter-Glo; hit rate 0.61% among 140,000; viability rescue; AID 799, 2007; viability increase, % at 10 µM;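 active = viability gain under doxorubicin at or above a set limit, the compound median plus 3 SD, cut at about 4.7% in these data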;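 note: MRP-1 overexpressing cells given doxorubicin 25 µM after compound pretreatment; 18-22 h compound pretreatment then 72 h with doxorubicin before readout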
E-sel TNF inh: E-selectin induction blockers in HUVEC – imaging, immunofluorescence, high content, primary screen | HUVEC TNFa-induced E-selectin immunofluorescence | inhibition, % at 2 µM | hit rate 0.71% among 120,000;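 active = inhibition above the batch mean plus 3 SD, and confirmed as a hit on visual image review, cut at about 43% in these data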
MRP resist rev: reversal of MRP1-mediated doxorubicin resistance, primary screen, H69AR cells, doxorubicin co-treatment. H69AR cells + 2 uM doxorubicin, CellTiter-Glo, 72 h. differential viability (reversal), % at 10 µM. hit rate 0.04% among 85,000. AID 602, 2007;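 active = viability drop by adding the cancer drug above about 55%, with treated viability meeting a 40% cutoff, limit read from the data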;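 note: larger differential means the compound sensitizes cells more to doxorubicin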
VCAM1 TNFa inh: inhibitors of TNFa-induced VCAM1 expression, primary screen, imaging, HUVEC, TNFa stimulus, immunofluorescence; HUVEC TNFa-induced VCAM-1 immunofluorescence, high-content imaging; inhibition, % at 2 µM; hit rate 0.48% among 95,000; AID 802, 2007;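 active = inhibition above the batch mean plus 3 SD, with images confirmed as a hit by eye, cut at about 37% in these data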
F-actin modifier: modifiers of F-actin cytoskeleton organization, primary screen, imaging, HUVEC, phalloidin staining, high-content imaging; HUVEC TNFa F-actin phalloidin imaging; inhibition, % at 2 µM; hit rate 0.18% among 91,000;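 active = inhibition above the batch mean plus 3 SD and confirmed as a hit by visual image inspection, cut at about 30% in these data, passing the limit was not always enough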
Hits are given with their value. Rows were chosen to be rich in hits. Some 1.5% of all compounds tested hit in one or more screens of this group.

Cc1sc2nc(COC(=O)CNC(=O)c3ccc(C(C)(C)C)cc3)[nH]c(=O)c2c1C was read as MRP-1 activ inactive.
`Cc1ccc(C)c(NC(=O)Cn2nc(C(F)(F)F)cc2C2CC2)c1` gave MRP-1 activ inactive, E-sel TNF inh inactive, VCAM1 TNFa inh inactive and F-actin modifier inactive.
`Cc1nc(/N=C(\N)NC(=O)N2c3ccccc3Sc3ccccc32)nc2ccccc12` gave MRP-1 activ 6.5 and E-sel TNF inh inactive.
`Cc1noc(C)c1S(=O)(=O)N1CCC2(CC1)OCCO2` gave MRP-1 activ inactive, E-sel TNF inh inactive, MRP resist rev inactive, VCAM1 TNFa inh 88 and F-actin modifier inactive.
Screening Cc1ccc(/C=C/C(=O)O)cc1S(=O)(=O)NCCO returned MRP-1 activ inactive, E-sel TNF inh 54, VCAM1 TNFa inh inactive and F-actin modifier inactive.
`Clc1ccc(-c2n[nH]c3c2CCC3)cc1Cl` gave MRP-1 activ inactive, E-sel TNF inh inactive, MRP resist rev inactive, VCAM1 TNFa inh inactive and F-actin modifier inactive.
Screening c1ccc(Nc2ccc(-n3ccnc3)nn2)cc1 returned E-sel TNF inh inactive.
O=C(CSc1ccccc1C(=O)O)NCC1CCCCC1 was read as E-sel TNF inh inactive.
`O=C(COC(=O)CCc1ccc(S(=O)(=O)N2CCOCC2)cc1)NC1CCCC1` gave MRP-1 activ inactive and E-sel TNF inh 63.
CCCSc1nc(=O)n2cccc(C)c2n1 was read as MRP-1 activ inactive, E-sel TNF inh inactive, VCAM1 TNFa inh inactive and F-actin modifier inactive.
Screening O=C(CN(Cc1ccccc1F)C(=O)Cn1nnc(-c2cccs2)n1)NC1CCCCC1 returned MRP-1 activ inactive, E-sel TNF inh inactive, MRP resist rev inactive, VCAM1 TNFa inh inactive and F-actin modifier inactive.
`CCSc1nc2c(c(=O)[nH]1)C(c1cccs1)C(C(=O)OC)=C(C)N2` (stereo not given) gave MRP-1 activ inactive and E-sel TNF inh inactive.
Screening COC(=O)c1ccc(NC(=O)C2CCN(C(=O)c3cc(OC)c(OC)c(OC)c3)CC2)cc1 returned MRP-1 activ inactive, E-sel TNF inh inactive, MRP resist rev inactive, VCAM1 TNFa inh inactive and F-actin modifier inactive.
Cc1ccc(NC(=O)c2cc(S(=O)(=O)c3ccccc3)ccc2Cl)cc1 was read as MRP-1 activ inactive, E-sel TNF inh inactive, VCAM1 TNFa inh inactive and F-actin modifier inactive.
COc1ccc(Br)cc1CN(C)CC(=O)Nc1cc(Cl)ccc1Cl was read as MRP-1 activ inactive and E-sel TNF inh 89.
For CCOC(=O)c1sc(NC(=O)C(C)C)c(C#N)c1C the results were E-sel TNF inh inactive.
`CCOC(=O)C(NC(=O)Nc1ccc(C(N)=O)cc1)(c1ccccc1)C(F)(F)F` (stereo not given) gave MRP-1 activ inactive and E-sel TNF inh inactive.
`Oc1ccc(Nc2nc(NCC3CCCO3)c3ccccc3n2)cc1` (stereo not given) gave MRP-1 activ inactive, E-sel TNF inh inactive, MRP resist rev inactive, VCAM1 TNFa inh inactive and F-actin modifier inactive.
CC(/C=N\NC(=O)CN1CCN(S(=O)(=O)c2ccc(C)cc2)CC1)=C\c1ccccc1 was read as MRP-1 activ 5.8.
COc1cccc(NC(=S)N2CCn3c(nc4ccccc43)C2)c1 was read as E-sel TNF inh inactive.
`CC(=O)CSc1nsc(SCC(C)=O)c1C#N` gave MRP-1 activ inactive, E-sel TNF inh inactive, MRP resist rev inactive, VCAM1 TNFa inh inactive and F-actin modifier inactive.
Screening COc1ccc(OC)c(-c2cc(C(=O)Nc3c(C)nn(Cc4ccccc4Cl)c3C)no2)c1 returned MRP-1 activ 5.5, MRP resist rev inactive, VCAM1 TNFa inh inactive and F-actin modifier inactive.
`CCOc1ccc(C(=O)NCC(c2cccs2)N(C)C)cc1` (stereo not given) gave MRP-1 activ inactive and E-sel TNF inh inactive.
Screening COc1cccc(N2CCN(c3ncnc4c3[nH]c3ccc(F)cc34)CC2C)c1 (stereo not given) returned MRP-1 activ inactive, E-sel TNF inh 97, MRP resist rev inactive, VCAM1 TNFa inh 52 and F-actin modifier inactive.
Screening COc1ccc(C2CC(c3ccccc3)=NN2C(=O)COC(=O)c2cccnc2Cl)cc1 (stereo not given) returned MRP-1 activ 5.4 and E-sel TNF inh inactive.
For Cc1cc(Sc2nc(N(C)C)nc(N(C)C)n2)nc(Cl)n1 the results were E-sel TNF inh inactive.
`CCC(C)c1ccccc1OCCOCCN1CCCC1` (stereo not given) gave MRP-1 activ inactive and E-sel TNF inh inactive.
COc1ccc(OC)c(-c2cc(C(=O)Nc3c(C)nn(Cc4ccccc4C)c3C)no2)c1 was read as MRP-1 activ 9.3, MRP resist rev inactive, VCAM1 TNFa inh inactive and F-actin modifier inactive.
CCc1noc(C)c1C(=O)Nc1ncc(C)s1 was read as MRP-1 activ inactive, E-sel TNF inh inactive, MRP resist rev inactive, VCAM1 TNFa inh inactive and F-actin modifier inactive.
For Cc1cccc(NC(=O)Cn2nc(C(F)(F)F)cc2C2CC2)c1 the results were MRP-1 activ inactive, E-sel TNF inh inactive, VCAM1 TNFa inh inactive and F-actin modifier 40.
For O=S(=O)(c1ccc(Br)s1)N1CCN(c2ccccc2)CC1 the results were E-sel TNF inh inactive, MRP resist rev inactive, VCAM1 TNFa inh 84 and F-actin modifier 36.
`O=C(NCc1ccccc1)c1n[nH]nc1-c1ccccc1O` gave MRP-1 activ inactive, E-sel TNF inh 58 and MRP resist rev inactive.
`Cc1ccsc1/C=C1\SC(N)=NC1=O` gave MRP-1 activ inactive, E-sel TNF inh inactive, VCAM1 TNFa inh inactive and F-actin modifier inactive.
For COc1cc(/C=C/C(=O)O)cc(S(=O)(=O)NCCO)c1OC the results were MRP-1 activ inactive.
O=C1N(c2ccccc2)C2CS(=O)(=O)CC2N1c1ccc(Br)cc1 (stereo not given) was read as MRP-1 activ inactive, E-sel TNF inh 100, MRP resist rev inactive, VCAM1 TNFa inh inactive and F-actin modifier inactive.
Screening O=S(=O)(c1ccc(Cl)c(Cl)c1)c1snnc1-c1ccccc1 returned MRP-1 activ inactive, E-sel TNF inh inactive, MRP resist rev inactive, VCAM1 TNFa inh 96 and F-actin modifier inactive.
For CC(/C=C/c1ccco1)=N\NC(=O)c1cc(C)[nH]n1 the results were MRP-1 activ inactive, E-sel TNF inh 100, VCAM1 TNFa inh inactive and F-actin modifier 61.
`O=C(CSCc1ccc(Cl)cc1)Nc1nccs1` gave MRP-1 activ inactive, E-sel TNF inh inactive, MRP resist rev inactive, VCAM1 TNFa inh inactive and F-actin modifier inactive.
